Experimental data: the antibiotic and cytotoxicity screens of Wong et al. (2023)
Among all 39,000 compounds or so, about 500 (1.3%) were called active. The full list was thinned out, with actives kept by preference.

What follows are compounds tested on S. aureus RN4220 (assay: growth inhibition call (relative growth <= 0.2)). Conditions: 50 µM.

| SMILES | growth inhibition call |
| --- | --- |
| CON=C(C(=O)NC1C(=O)N2C(C(=O)O)=C(C[N+]3(C)CCCC3)CSC12)c1csc(N)n1.[Cl-] (stereo not given) | active |
| CC(C)NC(=O)N(C)C[C@@H]1Oc2ccc(NC(=O)C3CCCCC3)cc2C(=O)N([C@@H](C)CO)C[C@@H]1C | inactive |
| COc1cccc(S(=O)(=O)Nc2ccc3c(c2)[C@@H]2C[C@@H](CC(=O)NC4CCCCC4)O[C@@H](CO)[C@@H]2O3)c1 | inactive |
| Cc1cccc(S(=O)(=O)N2C[C@H](O)COC[C@@H]3O[C@@H](CC(=O)NCc4ccc5c(c4)OCO5)CC[C@H]32)c1 | inactive |
| COc1cccc2c1C(=O)c1c(O)c3c(c(O)c1C2=O)CC(O)(C(C)=O)CC3OC1CC(N)C(O)C(C)O1.Cl (stereo not given) | inactive |
| C=CCc1ccc(O[C@@H]2O[C@H](CO[C@@H]3O[C@@H](C)[C@H](O)[C@@H](O)[C@H]3O)[C@@H](O)[C@H](O)[C@H]2O)c(O)c1 | inactive |
| C[C@H]1CN([C@@H](C)CO)C(=O)c2cc(NC(=O)Cn3cnnn3)ccc2O[C@H]1CN(C)Cc1ccc(C(=O)Nc2ccccc2N)cc1 | inactive |
| COc1cc(OC)c(C(C)=O)c(O)c1C | inactive |
| C[C@@H]1CCCCO[C@H](CN(C)C(=O)NC2CCCCC2)[C@H](C)CN([C@@H](C)CO)C(=O)c2cc(NC(=O)Nc3ccc4c(c3)OCO4)ccc2O1 | inactive |
| C[C@@H]1CN([C@H](C)CO)C(=O)CCCn2nncc2CO[C@@H]1CN(C)C(=O)Nc1ccc(C(F)(F)F)cc1 | inactive |
| CC1CN(c2c(F)c(F)c3c(=O)c(C(=O)O)cn(C4CC4)c3c2F)CC(C)N1 (stereo not given) | active |
| C[C@@H]1CN([C@H](C)CO)C(=O)c2cc(NC(=O)c3ccncc3)ccc2O[C@@H]1CN(C)Cc1ccc(C(=O)O)cc1 | inactive |
| Cc1cc(O[C@@H](CCC(F)(F)F)c2ccc(C(=O)NCCC(=O)O)cc2)cc(C)c1-c1ccc(C(C)(C)C)cc1 | active |
| C[C@@H]1CCCCO[C@@H](CN(C)Cc2ccc(C(=O)O)cc2)[C@@H](C)CN([C@H](C)CO)C(=O)c2cc(NC(=O)Nc3ccc(F)cc3)ccc2O1 | inactive |
| C[C@H]1CN([C@@H](C)CO)C(=O)Cc2cc(NC(=O)CCN3CCOCC3)ccc2O[C@@H]1CN(C)C(=O)Nc1ccccc1 | inactive |
| Cc1ccc(S(=O)(=O)Nc2ccc3c(c2)C(=O)N([C@@H](C)CO)C[C@@H](C)[C@H](CN(C)S(=O)(=O)c2ccc(C)cc2)OCCCC[C@H](C)O3)cc1 | inactive |
| Cc1cc(C(=O)Nc2cccc3c2O[C@H](CN(C)C(=O)NC(C)C)[C@@H](C)CN([C@H](C)CO)C3=O)n(C)n1 | inactive |
| C[C@H](O)C#Cc1cnc2c(c1)C(=O)N([C@@H](C)CO)C[C@H](C)[C@@H](CN(C)Cc1cncnc1)O2 | inactive |
| COc1ccc(CN2C[C@H](C)[C@@H](OC)CN(C)C(=O)c3ccc(NC(=O)c4nc5ccccc5s4)cc3OC[C@H]2C)cc1 | inactive |
| O=C(C[C@@H]1CC[C@H]2[C@@H](COC[C@@H](O)CN2C(=O)Nc2cc(Cl)cc(Cl)c2)O1)N1CCOCC1 | active |
| N[C@@H]1[C@H]2CN(c3nc4c(cc3F)c(=O)c(C(=O)O)cn4-c3ccc(F)cc3F)C[C@@H]12 | active |

| SMILES | growth inhibition call |
| --- | --- |
| COC(=O)[C@H]1CCc2nc[nH]c2C1 | inactive |
| O=C(N[C@H](c1ccc(F)cc1)c1ccc2ccccc2n1)C1CCN(CCOc2ccc(Cl)cc2)CC1 | active |
| CCCN(C)C[C@@H]1OCCCC[C@@H](C)Oc2ccc(NC(=O)Nc3ccc(F)cc3)cc2C(=O)N([C@H](C)CO)C[C@H]1C | inactive |
| COc1ccc(NC(=O)Nc2ccc3c(c2)C(=O)N([C@@H](C)CO)C[C@H](C)[C@H](CN(C)C(=O)c2ccccc2)OCCCC[C@@H](C)O3)cc1 | inactive |
| O=C(C[C@@H]1CC[C@H](NC(=O)Cc2ccccn2)[C@H](CO)O1)NCCCN1CCOCC1 | inactive |
| CN(C)CCOC(=O)COc1ccc(Cl)cc1.Cl | inactive |
| COc1ccc(NC(=O)Nc2ccc3c(c2)C(=O)N([C@H](C)CO)C[C@H](C)[C@@H](CN(C)C(=O)c2ccccc2)OCCCC[C@H](C)O3)cc1 | inactive |
| C[C@H](CO)N1C[C@H](C)[C@@H](CN(C)CC2CCCCC2)Oc2ccc(NC(=O)Cn3cnnn3)cc2C1=O | inactive |
| CC(=O)c1c(C)nn(CC(=O)O)c1C | inactive |
| C[C@H](CO)N1C[C@H](C)[C@H](CN(C)CC2CCCCC2)Oc2ccc(NC(=O)Nc3ccc(C(F)(F)F)cc3)cc2C1=O | active |
| COc1ccc(NC(=O)N(C)C[C@H]2Oc3ncc(C#C[C@@H](C)O)cc3C(=O)N([C@@H](C)CO)C[C@H]2C)cc1 | inactive |
| COc1ccccc1-c1ccc2c(c1)O[C@@H](CN(C)C(=O)c1cccnc1)[C@@H](C)CN([C@@H](C)CO)S2(=O)=O | inactive |
| CC(=O)C1C(=O)C=C(C)OC1=O (stereo not given) | inactive |
| Cn1cnc(S(=O)(=O)N2CC[C@H]3NC(=O)C[C@H]32)c1 | inactive |
| C[C@H]1CCCCO[C@H](CN(C)C(=O)Cc2ccccc2)[C@@H](C)CN([C@@H](C)CO)C(=O)c2cc(NC(=O)Nc3ccc(F)cc3)ccc2O1 | inactive |
| COc1ccc(CNC(=O)C[C@@H]2C[C@H]3c4cc(NC(=O)NC5CCCC5)ccc4O[C@H]3[C@@H](CO)O2)cc1 | inactive |
| Cc1noc(C)c1CO | inactive |
| NCCNc1cccc2ccccc12 | inactive |
| COc1cccc(OC)c1C(=O)NN | inactive |
| CCn1cc(C(=O)O)c(=O)c2cnc(N3CCNCC3)nc21 | inactive |
| COc1ccc2c3c(n(c2c1)C)[C@H](CO)N(CC1CCOCC1)C[C@]13CN(C1)C(=O)Cc1cccnc1 | inactive |

| SMILES | growth inhibition call |
| --- | --- |
| Cc1cc(C)c(S(N)(=O)=O)cc1S(N)(=O)=O | inactive |
| O=C(C[C@@H]1CC[C@@H]2[C@H](COC[C@@H](O)CN2C(=O)Nc2cccc(F)c2)O1)NCCCN1CCOCC1 | inactive |
| CC1(C)S[C@H]2[C@@H](NC(=O)[C@@H](NC(=O)N3CCN(S(C)(=O)=O)C3=O)c3ccccc3)C(=O)N2[C@@H]1C(=O)O | active |
| C[C@@H]1CN([C@H](C)CO)C(=O)Cc2cc(NC(=O)CCN3CCOCC3)ccc2O[C@@H]1CN(C)C(=O)Nc1ccc2c(c1)OCO2 | inactive |
| CC(C)N1C[C@H](C)[C@@H](CN(C)Cc2ccc(Oc3ccccc3)cc2)Oc2c(NC(=O)C3CCN(C)CC3)cccc2C1=O | inactive |
| C[C@@H]1CN([C@H](C)CO)C(=O)c2cc(NC(=O)Nc3ccc(C(F)(F)F)cc3)ccc2O[C@@H](C)CCCCO[C@H]1CN(C)C(=O)C1CCCCC1 | inactive |
| C[C@H](CO)N1C[C@H](C)[C@H](CN(C)Cc2ccc(C(=O)Nc3ccccc3N)cc2)Oc2ccc(NC(=O)Nc3ccc(C(F)(F)F)cc3)cc2CC1=O | inactive |
| C[C@H]1CN([C@@H](C)CO)C(=O)c2cc(NC(=O)Nc3ccc(C(F)(F)F)cc3)ccc2O[C@@H]1CN(C)CC1CCCCC1 | inactive |
| NNC(=O)COc1ccccc1 | inactive |
| O=C(C[C@@H]1CC[C@H]2[C@@H](COC[C@H](O)CN2C(=O)Nc2cccc(Cl)c2)O1)NCc1ccccc1F | active |
| COc1ccc(S(=O)(=O)N2C[C@H](O)COC[C@H]3O[C@H](CC(=O)NCCN4CCCCC4)CC[C@@H]32)cc1 | inactive |
| CN(C)C1C(O)=C(C(N)=O)C(=O)C2(O)C(O)=C3C(=O)c4c(O)ccc(Cl)c4C(O)C3CC12.Cl (stereo not given) | inactive |
| C[C@@H]1CN([C@H](C)CO)C(=O)c2cc(NS(=O)(=O)c3cn(C)cn3)ccc2O[C@H]1CN(C)Cc1ccc(C(=O)Nc2ccccc2N)cc1 | inactive |
| CCCCC(=O)OCC(=O)[C@]1(O)Cc2c(O)c3c(c(O)c2[C@@H](O[C@H]2C[C@H](NC(=O)C(F)(F)F)[C@H](O)[C@H](C)O2)C1)C(=O)c1c(OC)cccc1C3=O | inactive |
| C[C@H]1CN([C@@H](C)CO)C(=O)c2cc(NC(=O)C3CC3)ccc2O[C@H]1CN(C)C(=O)Nc1ccc2c(c1)OCO2 | inactive |
| COc1ccc(S(=O)(=O)Nc2ccc3c(c2)CC(=O)N([C@H](C)CO)C[C@H](C)[C@@H](CN(C)S(=O)(=O)c2cn(C)cn2)O3)cc1 | inactive |
| C[C@H]1CN([C@@H](C)CO)C(=O)CCCn2nncc2CO[C@H]1CN(C)C(=O)Nc1cccc(C(F)(F)F)c1 | active |
| Cc1ccc(OCc2ccc(Cl)cc2)c(C(C)(C)C)c1 | inactive |
| Oc1c(Cl)cc(Cl)c(Cl)c1Cc1c(O)c(Cl)cc(Cl)c1Cl | inactive |
| O=C(C[C@H]1CC[C@@H]2[C@H](COC[C@@H](O)CN2C(=O)Nc2cccc(F)c2)O1)NCCCN1CCOCC1 | inactive |
